Data as given in the supplement of paper PMC10933113.
Unmarked numbers belong to inactive results.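 Rule for the calls: active = curve rank above 3; inactive = curve rank 0.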

These compounds were tested on KeratinoSens (HaCaT ARE-luciferase) cells (assay: Nrf2/ARE luciferase activation call in qHTS KeratinoSens assay (1 = active, 0 = inactive)).

Row | Structure (SMILES) | Nrf2/ARE luciferase activation call
1 | CCCC[n+]1cccc(C)c1.O=S(=O)([O-])C(F)(F)F | not active ARE inducer (skin sensitizer alert)
2 | CCCC[N+]1(C)CCCC1.O=S(=O)([O-])C(F)(F)F | not active ARE inducer (skin sensitizer alert)
3 | CC(C)NCC(O)COc1ccc(COCCOC(C)C)cc1.CC(C)NCC(O)COc1ccc(COCCOC(C)C)cc1.O=C(O)/C=C/C(=O)O (stereo not drawn) | not active ARE inducer (skin sensitizer alert)
4 | CC(C)(C)NC[C@H](O)COc1nsnc1N1CCOCC1.O=C(O)/C=C\C(=O)O | not active ARE inducer (skin sensitizer alert)
5 | CN(C)CCOc1ccccc1Cc1ccccc1.O=C(O)CC(O)(CC(=O)O)C(=O)O | not active ARE inducer (skin sensitizer alert)
6 | CN1Cc2c(N)cccc2C(c2ccccc2)C1.O=C(O)/C=C\C(=O)O (stereo not drawn) | not active ARE inducer (skin sensitizer alert)
7 | CCCc1nn(C)c2c(=O)[nH]c(-c3cc(S(=O)(=O)N4CCN(C)CC4)ccc3OCC)nc12.O=C(O)CC(O)(CC(=O)O)C(=O)O | not active ARE inducer (skin sensitizer alert)
8 | Cc1ccc(S(=O)(=O)O)cc1.NC1CCN(c2nc3c(cc2F)c(=O)c(C(=O)O)cn3-c2ccc(F)cc2F)C1 (stereo not drawn) | not active ARE inducer (skin sensitizer alert)
